The nature of assay [1]: small molecules captured by biotinylated probe aFSTL3 – biochemical, small-molecule microarray, fluorescence 635/667, stem cell growth factor project, primary screen (AID 1064).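 Also: measures binding of the biotinylated anti-FSTL3 antibody to printed compounds.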 The settings on record: higher = more signal.
Assay [2] in a line: binders from COS7 lysate, DM2A8 probe, primary screen, torsin A project, cell lysate, small-molecule microarray, fluorescence 635/667 (AID 1065). The settings on record: higher = more signal, COS7 lysate expressing mutant human TOR1A.
The nature of assay [3]: small molecules captured by biotinylated probe aFGF2 – biochemical, small-molecule microarray, fluorescence 635/667, stem cell growth factor project, primary screen (AID 1067).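 Also: measures binding of biotinylated aFGF2 protein to printed compounds on slides; z-score merges feature fluorescence and signal-to-noise across triplicate slides.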 The settings on record: higher = more signal.
The nature of assay [4]: small molecules captured by biotinylated probe aFGF10 – biochemical, small-molecule microarray, fluorescence 635/667, stem cell growth factor project, primary screen (AID 1071).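 Also: score merges 667 nm spot intensity and signal to noise from triplicate slides.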 The settings on record: higher = more signal.
The target in assay [5] is Neurogenic locus notch homolog protein 2 (Homo sapiens) (UniProt Q04721). Kind of assay: small molecules binding Notch2 protein – biochemical, small-molecule microarray, 635 nm fluorescence, stem cell growth factors, primary screen (AID 1073). The settings on record: higher = more signal.
Assay [6] deals with Pro-neuregulin-1, membrane-bound isoform (Homo sapiens) (UniProt Q02297). Description: small molecules binding neuregulin-1 protein – biochemical, small-molecule microarray, fluorescence 635/667, psychiatric disease protein project, primary screen (AID 1075).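 Also: score combines 667 nm spot fluorescence with signal to noise.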 The settings on record: NRG1 binding, 635 nm fluorescence, higher = more signal.
The subject of assay [7] is Neuregulin-1 EGF-like domain. Description: small molecules binding NRG1 EGF domain – biochemical, small-molecule microarray, 635 nm fluorescence, primary screen (AID 1081).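 Also: binding of the protein to compounds printed on small-molecule microarray slides.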 The settings on record: higher = more signal.
Assay [8] in a line: FRG1 expression reporter modulators in myotubes – cell-based, C2C12 myotubes, firefly/Renilla luciferase, luminescence, FRG1 inhibition for FSHD, primary screen (AID 1084). The settings on record: FRG1 promoter luciferase, higher = more signal, called active from +8 up or from −8 down.
Assay [9] can be described thus: small molecules captured by biotinylated probe aFST – biochemical, small-molecule microarray, fluorescence 635/667, stem cell growth factor project, primary screen (AID 1086).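 Also: score merges 667 nm fluorescence with signal-to-noise of each printed compound spot.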 The settings on record: higher = more signal.
The nature of assay [10]: binders of probe aHhip on microarray, primary screen, stem cell growth factor project, biochemical, small-molecule microarray, fluorescence 635/667 (AID 1087).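 Also: score merges spot fluorescence at 667nm with spot signal to noise ratio.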 The settings on record: higher = more signal.
Assay [11] deals with PRMT1 (protein arginine N-methyltransferase 1). Description: small molecules binding arginine methyltransferase PRMT1 – biochemical, small-molecule microarray, 635 nm fluorescence, primary screen (AID 1088).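 Also: binding of Prmt1 protein to compounds spotted on small-molecule microarray slides.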 The settings on record: higher = more signal.
Assay [12] can be described thus: growth effects on S. cerevisiae YJM789 – YJM789 clinical isolate, OD600, 24 h, basal, primary screen (AID 1089).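 Also: growth of clinical yeast isolate S. cerevisiae YJM 789 seeded 1000 cells per well; test concentration not given here.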 The settings on record: higher = more signal, called active from +8 up or from −8 down.
The nature of assay [13]: S. pombe growth modifiers, basal conditions – strain 972, OD600, 24 h, no modulator, primary screen (AID 1090).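 Also: basal condition with compound alone and no growth modifier present; test concentration not given here.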 The settings on record: S. pombe 972 growth, higher = more signal, called active from +8 up or from −8 down.
Assay [14] is described as follows: budding yeast growth modifiers under rapamycin – strain BY4716, OD600, 96 h, primary screen (AID 1091). Also: test concentration not given here. The settings on record: S. cerevisiae BY4716 + rapamycin, higher = more signal, called active from +8 up or from −8 down.
In assay [15] the target is Torsin-1A-interacting protein 2 (Homo sapiens) (UniProt Q8NFQ8). Kind of assay: small molecules binding lysate-expressed LULL1 – cell lysate, human LULL1 lysate, 635/667 nm fluorescence, primary screen (AID 1092).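 Also: probe is lysate of COS7 cells overexpressing human LULL1; score merges per-feature 667 nm fluorescence with signal-to-noise.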 The settings on record: small-molecule microarray, hLULL1 lysate binding, 635 nm fluorescence; higher = more signal.
Assay [16] in a line: optical density change of DRC41 E. coli – strain DRC41, OD650, 24 h, E. coli filamentation project, primary screen (AID 1093).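 Also: MC1000 strain lacking acrAB efflux and sulA so SOS filamentation is blocked; test concentration not given here.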 The settings on record: E. coli DRC41 growth, higher = more signal, called active from +8 up or from −8 down.
Assay [17] is described as follows: probe aLefty2 binding to arrayed compounds – biochemical, biotinylated probe, 635/667 nm fluorescence, primary screen (AID 1094).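 Also: score merges spot fluorescence near 667 nm with spot signal-to-noise ratio.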 The settings on record: small-molecule microarray, higher = more signal.
The test system of assay [18] is Noggin (protein binding on small-molecule microarray). Kind of assay: small molecules binding Noggin protein – biochemical, 635/667 nm fluorescence, primary screen (AID 1095).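 Also: score merges 667 nm feature fluorescence with signal to noise over triplicate slides.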 The settings on record: 635 nm fluorescence, higher = more signal.
The target of assay [19] is Neurogenic locus notch homolog protein 3 (Homo sapiens) (UniProt Q9UM47). Description: small molecules binding NOTCH3 protein – biochemical, 635/667 nm fluorescence, primary screen (AID 1096). The settings on record: small-molecule microarray, 635 nm fluorescence, higher = more signal.
The nature of assay [20]: probe aEGFR binding to arrayed compounds – biochemical, biotinylated probe, 635/667 nm fluorescence, primary screen (AID 1097).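 Also: probe is a biotinylated anti-EGFR antibody binding compounds printed on slides; score combines fluorescence near 667 nm and signal to noise of each spot.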 The settings on record: small-molecule microarray, higher = more signal.

Active and inactive are the calls of the source.

Chain of Pro-neuregulin-1, membrane-bound isoform (Homo sapiens) (Q02297 whole entry, looked up, the tested form may be a part, canonical isoform): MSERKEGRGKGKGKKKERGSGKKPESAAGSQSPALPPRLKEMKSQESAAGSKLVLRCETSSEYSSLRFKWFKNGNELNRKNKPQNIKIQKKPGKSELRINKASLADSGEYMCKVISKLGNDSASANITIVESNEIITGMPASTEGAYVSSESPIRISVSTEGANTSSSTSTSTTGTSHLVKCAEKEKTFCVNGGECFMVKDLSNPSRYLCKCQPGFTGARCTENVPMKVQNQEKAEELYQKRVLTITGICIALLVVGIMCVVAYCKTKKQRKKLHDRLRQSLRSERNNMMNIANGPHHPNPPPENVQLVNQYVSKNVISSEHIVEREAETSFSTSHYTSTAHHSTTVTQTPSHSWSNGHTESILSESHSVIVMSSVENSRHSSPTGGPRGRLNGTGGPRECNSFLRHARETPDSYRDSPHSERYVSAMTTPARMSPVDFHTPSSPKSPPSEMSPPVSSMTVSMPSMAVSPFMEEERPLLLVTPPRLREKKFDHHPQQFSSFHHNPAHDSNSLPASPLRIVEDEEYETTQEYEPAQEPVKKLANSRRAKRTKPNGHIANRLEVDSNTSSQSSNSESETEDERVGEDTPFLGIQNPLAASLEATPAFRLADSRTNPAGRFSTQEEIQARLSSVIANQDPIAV
Chain of Neurogenic locus notch homolog protein 2 (Homo sapiens) (Q04721 whole entry, looked up, canonical isoform): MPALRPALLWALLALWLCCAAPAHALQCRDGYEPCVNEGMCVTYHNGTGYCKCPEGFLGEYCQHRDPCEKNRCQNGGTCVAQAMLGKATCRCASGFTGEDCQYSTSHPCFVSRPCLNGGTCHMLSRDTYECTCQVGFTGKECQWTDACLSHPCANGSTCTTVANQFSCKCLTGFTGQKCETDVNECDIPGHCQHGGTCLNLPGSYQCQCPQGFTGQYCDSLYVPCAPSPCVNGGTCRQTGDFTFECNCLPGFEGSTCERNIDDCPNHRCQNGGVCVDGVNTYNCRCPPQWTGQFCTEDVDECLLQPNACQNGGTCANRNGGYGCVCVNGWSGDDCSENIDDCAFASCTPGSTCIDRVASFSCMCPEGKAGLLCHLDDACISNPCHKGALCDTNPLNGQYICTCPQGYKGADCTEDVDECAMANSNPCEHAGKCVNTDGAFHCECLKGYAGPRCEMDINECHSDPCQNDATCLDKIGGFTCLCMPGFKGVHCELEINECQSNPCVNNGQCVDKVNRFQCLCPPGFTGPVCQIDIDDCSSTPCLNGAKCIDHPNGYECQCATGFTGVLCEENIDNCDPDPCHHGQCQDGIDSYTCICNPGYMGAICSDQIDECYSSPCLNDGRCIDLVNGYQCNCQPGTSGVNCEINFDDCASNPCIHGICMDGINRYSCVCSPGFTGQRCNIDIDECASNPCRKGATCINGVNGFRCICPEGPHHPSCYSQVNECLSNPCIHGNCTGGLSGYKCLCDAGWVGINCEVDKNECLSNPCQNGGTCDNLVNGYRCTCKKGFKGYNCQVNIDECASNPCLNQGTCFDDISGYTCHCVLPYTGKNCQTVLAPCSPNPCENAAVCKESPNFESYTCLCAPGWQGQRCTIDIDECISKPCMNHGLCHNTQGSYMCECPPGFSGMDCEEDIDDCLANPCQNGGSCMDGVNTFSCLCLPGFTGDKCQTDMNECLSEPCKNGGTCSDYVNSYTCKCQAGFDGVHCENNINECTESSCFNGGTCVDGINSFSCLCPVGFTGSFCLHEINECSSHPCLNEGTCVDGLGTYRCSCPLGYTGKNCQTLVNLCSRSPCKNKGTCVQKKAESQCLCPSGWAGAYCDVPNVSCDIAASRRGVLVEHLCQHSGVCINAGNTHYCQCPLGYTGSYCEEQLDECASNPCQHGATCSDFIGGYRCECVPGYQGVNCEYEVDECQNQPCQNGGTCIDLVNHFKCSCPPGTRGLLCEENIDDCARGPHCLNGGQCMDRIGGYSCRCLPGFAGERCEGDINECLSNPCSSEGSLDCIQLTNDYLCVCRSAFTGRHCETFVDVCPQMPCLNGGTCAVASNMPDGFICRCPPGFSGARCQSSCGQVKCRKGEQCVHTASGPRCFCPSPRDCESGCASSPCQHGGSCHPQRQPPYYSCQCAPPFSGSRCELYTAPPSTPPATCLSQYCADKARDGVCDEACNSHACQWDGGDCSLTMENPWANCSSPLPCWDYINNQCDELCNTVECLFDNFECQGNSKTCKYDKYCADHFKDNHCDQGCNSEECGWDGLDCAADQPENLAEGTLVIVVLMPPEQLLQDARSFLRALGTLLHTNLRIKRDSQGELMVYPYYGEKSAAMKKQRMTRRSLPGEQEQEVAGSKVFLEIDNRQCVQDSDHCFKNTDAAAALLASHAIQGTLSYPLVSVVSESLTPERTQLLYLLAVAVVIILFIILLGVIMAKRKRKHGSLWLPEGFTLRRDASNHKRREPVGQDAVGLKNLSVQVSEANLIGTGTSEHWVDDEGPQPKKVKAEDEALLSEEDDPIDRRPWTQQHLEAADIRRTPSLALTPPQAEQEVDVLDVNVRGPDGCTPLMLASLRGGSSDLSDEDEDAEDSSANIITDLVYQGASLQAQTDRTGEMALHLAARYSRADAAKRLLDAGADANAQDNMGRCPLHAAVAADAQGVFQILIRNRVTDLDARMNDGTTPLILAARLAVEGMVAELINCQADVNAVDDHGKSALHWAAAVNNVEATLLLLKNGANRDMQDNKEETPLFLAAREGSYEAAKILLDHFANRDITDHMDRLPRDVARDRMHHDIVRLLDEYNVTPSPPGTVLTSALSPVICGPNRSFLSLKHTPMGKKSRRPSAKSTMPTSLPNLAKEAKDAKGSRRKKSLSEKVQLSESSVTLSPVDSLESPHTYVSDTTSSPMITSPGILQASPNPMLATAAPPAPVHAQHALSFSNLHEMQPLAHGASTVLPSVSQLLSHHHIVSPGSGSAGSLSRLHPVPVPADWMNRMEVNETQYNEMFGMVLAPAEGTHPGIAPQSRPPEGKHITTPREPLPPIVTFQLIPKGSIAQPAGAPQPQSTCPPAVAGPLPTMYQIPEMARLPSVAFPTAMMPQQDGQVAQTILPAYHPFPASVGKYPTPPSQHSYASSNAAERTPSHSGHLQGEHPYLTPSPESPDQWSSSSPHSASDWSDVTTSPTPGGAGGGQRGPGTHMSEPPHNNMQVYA
Chain of Torsin-1A-interacting protein 2 (Homo sapiens) (Q8NFQ8 whole entry, looked up): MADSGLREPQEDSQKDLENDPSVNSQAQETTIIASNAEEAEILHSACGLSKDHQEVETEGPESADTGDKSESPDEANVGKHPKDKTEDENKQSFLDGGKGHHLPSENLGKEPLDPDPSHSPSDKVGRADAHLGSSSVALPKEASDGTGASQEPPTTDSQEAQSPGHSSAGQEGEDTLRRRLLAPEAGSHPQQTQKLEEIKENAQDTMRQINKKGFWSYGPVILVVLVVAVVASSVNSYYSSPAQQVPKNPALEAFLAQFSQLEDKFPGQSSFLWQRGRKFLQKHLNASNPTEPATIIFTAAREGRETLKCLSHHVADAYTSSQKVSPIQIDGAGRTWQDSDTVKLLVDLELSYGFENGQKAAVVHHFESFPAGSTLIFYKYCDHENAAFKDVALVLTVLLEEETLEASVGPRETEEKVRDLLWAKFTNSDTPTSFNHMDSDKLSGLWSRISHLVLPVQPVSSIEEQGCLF

For the compound `CCCC[C@@H]1C[C@H]1[C@@H](NC(=O)c1ccccc1)c1ccccc1C(F)(F)F`, the composite z-score worked out at 0.135 in [1]; 0.281 in assay [2]; 0.149 in assay [3]; 0.189 in assay [4]; 1.13 in [5]; 1.97 in [6]. Also, the composite z-score in [7] was 0.828; in [9], 0.819; in [10], -0.189; in assay [11], 1.03; in [15], 3.38; in assay [17], 0.198. Moreover, the composite z-score is 0.0984 in assay [18], 0.961 in assay [19] and -0.123 in assay [20]. The z-score in [8] is 0.822 (inactive); in assay [12] it was 0.261 (inactive); in assay [13] it was 0.367 (inactive); in [14] it was 0.0237 (inactive); in assay [16] it was 0.151 (inactive).
On to `C=CCN1C(=O)[C@@]2(O[C@@H](CCn3cc([C@H](O)c4ccccc4)nn3)[C@H]([Si](C)(C)c3ccc(OC)cc3)[C@H]2C)c2cc(N3CCOC3=O)ccc21`, for which the composite z-score was 0.228 in [1]; 0.39 in assay [2]; -0.104 in assay [3]; 0.105 in assay [4]; -0.261 in assay [5]; -0.344 in [6]. In addition, the composite z-score is 1.1 in assay [7]; -0.0319 in [9]; -0.0645 in assay [10]; 1.15 in [11]; 1.8 in [15]; -0.0463 in [17]. Moreover, the composite z-score in [18] was -0.0328; in assay [19], 0.131; in [20] it was -0.121. The z-score was -2 (inactive) in assay [8]; -1.26 (inactive) in assay [12]; -1.88 (inactive) in assay [13]; -0.723 (inactive) in assay [14]; 2.19 (inactive) in assay [16].
Regarding `C=CCc1cccc([C@@H]2[C@@H](C)CC[C@H]3C(=O)N4[C@H](c5cccc(CC=C)c5)[C@@H](C)CC[C@H]4C(=O)N23)c1`, the composite z-score in assay [1] is 0.0575; in assay [2] it was 0.537; in assay [3], -0.0677; in assay [4] it was 0.873; in [5] it was 1.07; in assay [6] it was 1.12. The composite z-score was determined as 0.536 in [7]; 0.56 in assay [9]; 0.154 in [10]; 0.592 in assay [11]; 0.785 in assay [15]; 0.0163 in assay [17]. Also, the composite z-score in assay [18] is 0.432; in assay [19] it was 0.671; in [20], -0.124. Further, the z-score was 0.313 (inactive) in assay [8]; -0.988 (inactive) in assay [12]; 0.0313 (inactive) in [13]; 6.6 (inactive) in [14]; 0.533 (inactive) in assay [16].
As to `C=CCN(C(=O)C1N(c2ccc(CCO)cc2)C(=O)C2C(C(=O)O)C3C=CC21O3)C(C)(C)C` (stereo not given), the composite z-score is 1.73 in assay [1]; -1.15 in assay [2]; -0.243 in assay [3]; -2.12 in assay [4]; -2.34 in [5]; -0.367 in assay [6]. Further, the composite z-score was 0.915 in assay [7]; -1.08 in [9]; -0.403 in assay [10]; -1.91 in [11]; 1.94 in assay [15]; -0.014 in assay [17]. Also, the composite z-score was -3.2 in [18], -1.92 in assay [19] and -0.356 in assay [20]. The z-score in [8] is 0.4 (inactive); in [12], -0.696 (inactive); in assay [13], -1.89 (inactive); in assay [14] it was -0.569 (inactive); in assay [16], 2.89 (inactive).
Regarding `C=C(C)[C@@H]1CC=C(C(O)C2C=CC3C(=O)NC(=O)C3N2Nc2ccccn2)CC1` (stereo not given in full), the composite z-score amounted to 0.541 in assay [1]; 1.27 in [2]; 0.0127 in assay [3]; 1.07 in assay [4]; 1.61 in [5]; 1.36 in assay [6]. Further, the composite z-score in assay [7] is 1.35; in [9], 1.5; in assay [10], 0.0524; in assay [11], 1.55; in [15], 2.76; in assay [17], 0.607. Moreover, the figures for the composite z-score in [18], in assay [19] and in assay [20] were 1.9, 1.02 and 0.641, respectively. Besides, the z-score was 1.65 (inactive) in [8]; 0.0118 (inactive) in assay [12]; 0.514 (inactive) in assay [13]; -0.285 (inactive) in assay [14]; -0.953 (inactive) in assay [16].

These data come from PubChem BioAssay.
